Measured values as given in the supplement of paper PMC12350171.
Where a name gives a salt, the structure may show the parent alone.

Tested on: Haemophilus parainfluenzae
Assay: growth AUC normalised to DMSO control (fraction of control); higher = less growth inhibition, active = hit call of the paper
Settings: 20 µM;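 active = AUC significantly below DMSO controls by Student t-fit with adjusted P under 0.01; inactive = not significantly reduced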
Outline: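 After two anaerobic passages, pathogens were added at a starting OD578 of 0.01 to pre-reduced mGAM plates holding compound at 20 μM with 1% DMSO; hemin and NAD were supplemented for Haemophilus parainfluenzae. Sealed with breathable membranes, plates were read at OD578 hourly for 24 h, in three biological replicates. The trapezoidal rule, applied up to the exponential-to-stationary transition, gave the growth-curve AUC, which was normalised to DMSO controls on the same plate.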

Question: CN1CCCN(C(c2ccccc2)c2ccc(Cl)cc2)CC1 (stereo not given) [Homochlorcyclizine dihydrochloride] was tested. Which “growth AUC normalised to DMSO control” value did it give?
Answer: Its value is 0.942 (inactive).

Question: For Nc1ccccc1S(N)(=O)=O [o-Sulfanilamide], which “growth AUC normalised to DMSO control” value is on record?
Answer: The value was 0.898 (inactive).

Question: For CC(C)(C)NCC(O)c1cc(O)cc(O)c1 (stereo not given) [Terbutaline hemisulfate], which “growth AUC normalised to DMSO control” value is on record?
Answer: Its value is 1.06 (inactive).

Question: With O=C(O)CCC(=O)Nc1ccc(S(=O)(=O)Nc2nccs2)cc1 [Succinylsulfathiazole] as the compound, how does the “growth AUC normalised to DMSO control” value read?
Answer: Its value is 1.01 (inactive).

Question: With CC(C)(C)NC(=O)[C@H]1CC[C@H]2[C@@H]3CC[C@H]4NC(=O)C=C[C@]4(C)[C@H]3CC[C@]12C [Finasteride] as the compound, how does the “growth AUC normalised to DMSO control” value read?
Answer: Its value is 1.06 (inactive).

Question: How did the “growth AUC normalised to DMSO control” value turn out when NC(N)=Nc1nc(CSCC/C(N)=N/S(N)(=O)=O)cs1 [Famotidine] was run?
Answer: Its value is 0.975 (inactive).

Question: With CN(C)C(=N)NC(=N)N [Metformin hydrochloride] as the compound, how does the “growth AUC normalised to DMSO control” value read?
Answer: The value was 1.03 (inactive).

Question: With C[C@]12CC[C@@H]3c4ccc(O)cc4CC[C@H]3[C@@H]1C[C@@H](O)[C@@H]2O [Estriol] as the compound, how does the “growth AUC normalised to DMSO control” value read?
Answer: The value was 1.02 (inactive).

Question: Which “growth AUC normalised to DMSO control” value does the source give for O=C(O)Cc1cc(I)c(Oc2ccc(O)c(I)c2)c(I)c1 [Tiratricol] here?
Answer: Its value is 0.896 (inactive).

Question: For Cc1c(NC(=O)c2cccnc2)c(=O)n(-c2ccccc2)n1C [Nifenazone], which “growth AUC normalised to DMSO control” value is on record?
Answer: Its value is 1.01 (inactive).

Question: Which “growth AUC normalised to DMSO control” value does the source give for CC[C@H](C)[C@H](N)C1=N[C@H](C(=O)N[C@@H](CC(C)C)C(=O)N[C@H](CCC(=O)O)C(=O)N[C@H](C(=O)N[C@H]2CCCCNC(=O)[C@H](CC(N)=O)NC(=O)[C@@H](CC(=O)O)NC(=O)[C@H](Cc3cnc[nH]3)NC(=O)[C@@H](Cc3ccccc3)NC(=O)[C@H]([C@@H](C)CC)NC(=O)[C@@H](CCCN)NC2=O)[C@@H](C)CC)CS1 [Bacitracin] here?
Answer: Its value is 0.999 (inactive).

Question: OCc1cc(C(O)CNCCCCCCOCCCCc2ccccc2)ccc1O (stereo not given) [Salmeterol] was tested. Which “growth AUC normalised to DMSO control” value did it give?
Answer: Its value is 0.962 (inactive).

Question: Which “growth AUC normalised to DMSO control” value does the source give for CN1C(C(=O)Nc2ccccn2)=C(O)c2sccc2S1(=O)=O [Tenoxicam] here?
Answer: Its value is 0.948 (inactive).

Question: Which “growth AUC normalised to DMSO control” value does the source give for O=C(NC(Cc1cc(=O)[nH]c2ccccc12)C(=O)O)c1ccc(Cl)cc1 (stereo not given) [Rebamipide] here?
Answer: Its value is 1.01 (inactive).

Question: With CN1CCN(c2c(F)cc3c(=O)c(C(=O)O)cn(CCF)c3c2F)CC1 [Fleroxacin] as the compound, how does the “growth AUC normalised to DMSO control” value read?
Answer: Its value is 0.0399 (active).

Question: With CN(C)CCOC(c1ccccc1)c1ccccc1.Cn1c(=O)c2[nH]c(Cl)nc2n(C)c1=O [Dimenhydrinate] as the compound, how does the “growth AUC normalised to DMSO control” value read?
Answer: Its value is 0.901 (inactive).

Question: Cc1c(O)c(=O)n(-c2ccccc2)n1C [Antipyrine, 4-hydroxy] was tested. Which “growth AUC normalised to DMSO control” value did it give?
Answer: The value was 0.974 (inactive).

Question: With CC(C)CC(=O)N[C@H](C(=O)N[C@H](C(=O)N[C@@H](CC(C)C)[C@@H](O)CC(=O)N[C@@H](C)C(=O)N[C@@H](CC(C)C)[C@@H](O)CC(=O)O)C(C)C)C(C)C [Pepstatin A] as the compound, how does the “growth AUC normalised to DMSO control” value read?
Answer: The value was 1.07 (inactive).

Question: With NS(=O)(=O)c1cc2c(cc1Cl)NCNS2(=O)=O [Hydrochlorothiazide] as the compound, how does the “growth AUC normalised to DMSO control” value read?
Answer: Its value is 0.967 (inactive).

Question: With CCCN(CCC)C(=O)C(CCC(=O)O)NC(=O)c1ccccc1 (stereo not given) [Proglumide] as the compound, how does the “growth AUC normalised to DMSO control” value read?
Answer: The value was 1.03 (inactive).

Question: How did the “growth AUC normalised to DMSO control” value turn out when CCCCNc1ccc(C(=O)OCCOCCOCCOCCOCCOCCOCCOCCOCCOC)cc1 [Benzonatate] was run?
Answer: The value was 1 (inactive).

Question: OCCN(CCO)c1nc(N2CCCCC2)c2nc(N(CCO)CCO)nc(N3CCCCC3)c2n1 [Dipyridamole] was tested. Which “growth AUC normalised to DMSO control” value did it give?
Answer: Its value is 0.993 (inactive).

Question: Which “growth AUC normalised to DMSO control” value does the source give for COc1cc([S+](C)[O-])ccc1-c1nc2cccnc2[nH]1 (stereo not given) [Sulmazole] here?
Answer: Its value is 1 (inactive).

Question: O=C(O)[C@H]1/C(=C/CO)O[C@@H]2CC(=O)N21 [Clavulanate potassium salt] was tested. Which “growth AUC normalised to DMSO control” value did it give?
Answer: Its value is 1.06 (inactive).

Question: N[C@@H](Cc1cc(I)c(Oc2cc(I)c(O)c(I)c2)c(I)c1)C(=O)O [(L) Thyroxine] was tested. Which “growth AUC normalised to DMSO control” value did it give?
Answer: Its value is 0.96 (inactive).

Question: Cc1cc(C(=O)NNCc2ccccc2)no1 [Isocarboxazid] was tested. Which “growth AUC normalised to DMSO control” value did it give?
Answer: Its value is 1.06 (inactive).

Question: Which “growth AUC normalised to DMSO control” value does the source give for CCCCNc1ccc(C(=O)OCCN(C)C)cc1 [Tetracaine hydrochloride] here?
Answer: The value was 1.16 (inactive).

Question: With O=C1C(CC[S+]([O-])c2ccccc2)C(=O)N(c2ccccc2)N1c1ccccc1 (stereo not given) [Sulfinpyrazone] as the compound, how does the “growth AUC normalised to DMSO control” value read?
Answer: Its value is 1.02 (inactive).

Question: With CCCCN(CCCC)CCC(O)c1cc2c(Cl)cc(Cl)cc2c2cc(C(F)(F)F)ccc12 (stereo not given) [Halofantrine hydrochloride] as the compound, how does the “growth AUC normalised to DMSO control” value read?
Answer: The value was 1.06 (inactive).

Question: Which “growth AUC normalised to DMSO control” value does the source give for CCC(=O)OCC(=O)[C@@]1(OC(=O)CC)[C@@H](C)C[C@H]2[C@@H]3CCC4=CC(=O)C=C[C@]4(C)[C@@]3(Cl)[C@@H](O)C[C@@]21C [Beclomethasone dipropionate] here?
Answer: Its value is 0.969 (inactive).
